Measurements from the supplement of paper PMC3334620.
Whole data set: some 33,000 sequences, median “E-score (-0.5 to 0.5)” near -8e-05, cut for the highest 2% near 0.23. The list comes from a sample in which the highest values are over-represented; it also holds similar and randomly drawn sequences.

target: T1, Nrg2 (UniProt P38082); assay: PBM E-score (8-mer binding enrichment) (E-score (-0.5 to 0.5)); higher = stronger / more preferred TF binding; conditions: protein concentration: 100 nM; construct: GST-full length
T1 sequence: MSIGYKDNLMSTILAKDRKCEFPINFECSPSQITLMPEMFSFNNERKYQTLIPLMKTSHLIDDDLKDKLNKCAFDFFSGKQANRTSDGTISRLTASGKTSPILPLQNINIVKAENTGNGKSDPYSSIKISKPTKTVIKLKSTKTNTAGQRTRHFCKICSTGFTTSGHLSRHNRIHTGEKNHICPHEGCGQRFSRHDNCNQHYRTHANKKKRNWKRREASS
Method: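 Universal 'all 10-mer' protein binding microarrays (Agilent AMADID 015681) probed with GST-tagged S. cerevisiae TFs (full-length or DBD) made by in vitro transcription/translation (PURExpress), about 100-200 nM. Bound TF was detected with fluorescent anti-GST. Each ungapped 8-mer (which stands for itself and its reverse complement) is scored by the PBM enrichment score (E-score), a modified Wilcoxon-Mann-Whitney statistic from -0.5 to +0.5, computed with the Universal PBM Analysis Suite. Scale: above 0.35 generally sequence-specific binding.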

First: ACATAATA
Second: CTGGCCGA
The “PBM E-score” value of the first is higher: 0.295 for the first, -0.163 for the second.

First: AACCTCCT
Second: ACTCATAT
The “PBM E-score” value of the first is lower: -0.264 for the first, -0.028 for the second.

Compared with CCATTCAC, CGGACACG is lower in “PBM E-score” value: 0.0939 for the first, -0.0788 for the second.

First: GTCTAAAA
Second: CAGTCACA
The “PBM E-score” value of the first is lower: -0.0766 for the first, -0.0678 for the second.

Going from CAGTAATA to AAGTAATA, the “PBM E-score” value falls from 0.161 to -0.00088.

Compared with GAGTAATA, ATCGGCTC is lower in “PBM E-score” value: 0.232 for the first, -0.0282 for the second.

Going from AAGAATGT to GTCCTGGA, the “PBM E-score” value falls from 0.107 to -0.261.

First: CCCCTGGA
Second: ACCCTGGG
The “PBM E-score” value of the first is lower: 0.0369 for the first, 0.328 for the second.

Going from AGCCTGGG to AACCTGGG, the “PBM E-score” value rises from -0.159 to -0.131.

Compared with AGCCTGGA, AACCTGGC is lower in “PBM E-score” value: -0.0491 for the first, -0.18 for the second.

First: GCCCTGGA
Second: ACCCTGGA
The “PBM E-score” value of the first is lower: 0.247 for the first, 0.279 for the second.

Going from CCCCTGGC to ACCCTGGC, the “PBM E-score” value rises from 0.11 to 0.338.

Compared with AACCTGGA, CCTAAGGC is lower in “PBM E-score” value: -0.00995 for the first, -0.191 for the second.

Going from CCCTCATC to CGGGGGAC, the “PBM E-score” value falls from -0.0723 to -0.242.

First: ACCCAGGG
Second: AAAACCTA
The “PBM E-score” value of the first is higher: 0.0967 for the first, 0.0556 for the second.

Going from CGTAGGAA to CAGGGAAC, the “PBM E-score” value rises from -0.0744 to 0.0728.

Going from TGCAACAA to ATGAGGTC, the “PBM E-score” value falls from 0.00649 to -0.142.

Going from CGCGCTGA to GGCGCTAA, the “PBM E-score” value falls from 0.0409 to -0.0159.

First: CGCGCTAA
Second: CGCGCTTA
The “PBM E-score” value of the first is higher: 0.259 for the first, 0.254 for the second.

First: TGCGCTAA
Second: AGCGCTTA
The “PBM E-score” value of the first is lower: 0.0259 for the first, 0.131 for the second.

Going from ACTAGTGG to CAGCTCAC, the “PBM E-score” value falls from 0.123 to -0.161.

Compared with CGCCGCTC, ACACGCGT is lower in “PBM E-score” value: 0.0612 for the first, 0.00123 for the second.

First: ACAACATC
Second: ACAACATA
The “PBM E-score” value of the first is lower: -0.042 for the first, 0.268 for the second.

First: GCAACATA
Second: AGTTTGCA
The “PBM E-score” value of the first is higher: 0.0428 for the first, -0.0668 for the second.

Compared with CGGGTGCA, AGGGTTTG is higher in “PBM E-score” value: -0.0669 for the first, 0.172 for the second.

First: AGGGTGCG
Second: AGGGTGCA
The “PBM E-score” value of the first is lower: 0.0103 for the first, 0.256 for the second.

Going from GGGGTTCA to CGGGTTTA, the “PBM E-score” value falls from 0.166 to 0.104.

Going from AGGGTTCA to AGGGTTCC, the “PBM E-score” value falls from 0.281 to 0.189.

Compared with AGGGTTTA, AGCTGGCG is lower in “PBM E-score” value: 0.235 for the first, -0.158 for the second.

Going from AACCCGTA to GAATTCGA, the “PBM E-score” value rises from -0.0217 to 0.0262.

Going from AAAACTAT to AAAACTAA, the “PBM E-score” value rises from 0.0045 to 0.234.

Compared with TCAACTAA, CCAACTAA is lower in “PBM E-score” value: 0.0939 for the first, 0.0905 for the second.

Going from GCAACTAA to TAAACTAA, the “PBM E-score” value falls from 0.288 to 0.186.

Compared with TTAACTAA, ATAACTAA is lower in “PBM E-score” value: 0.249 for the first, 0.0389 for the second.

Going from CTAACTAA to ACAGTTCG, the “PBM E-score” value rises from -0.0143 to 0.103.

First: GAGGCAAC
Second: AAGTAAGG
The “PBM E-score” value of the first is lower: -0.192 for the first, 0.159 for the second.

Going from CGAAAACA to CTGGCCTA, the “PBM E-score” value falls from 0.0723 to -0.0943.

Going from ACTTAGCT to CGCAGAAA, the “PBM E-score” value rises from -0.202 to 0.0592.

Going from CATATATA to TAAATATA, the “PBM E-score” value falls from 0.205 to 0.144.

Going from TATATACA to GATATATA, the “PBM E-score” value rises from 0.207 to 0.247.

Compared with AATATATT, GATATATC is lower in “PBM E-score” value: 0.341 for the first, 0.0168 for the second.

First: AATATATA
Second: GAAATATA
The “PBM E-score” value of the first is lower: 0.0908 for the first, 0.256 for the second.

First: AAAATATA
Second: AATATATG
The “PBM E-score” value of the first is lower: 0.00189 for the first, 0.225 for the second.

First: TATATATA
Second: GATATACA
The “PBM E-score” value of the first is higher: 0.269 for the first, 0.0803 for the second.

Going from AGGCCGCC to CGACCAAA, the “PBM E-score” value rises from -0.0684 to 0.222.

Compared with ATTACCAA, CATTGACG is lower in “PBM E-score” value: 0.0553 for the first, -0.0426 for the second.

First: ACTTCGGC
Second: AATATGGA
The “PBM E-score” value of the first is lower: -0.0688 for the first, 0.0669 for the second.

Going from CAAATATC to CAAATAGA, the “PBM E-score” value rises from 0.256 to 0.296.

Going from GATATGGA to TAAATAGA, the “PBM E-score” value falls from 0.259 to -0.125.

Going from CAAATATG to CAAATATA, the “PBM E-score” value rises from -0.0116 to 0.03.

Compared with AAAATAGA, TATATGGA is lower in “PBM E-score” value: 0.118 for the first, 0.0065 for the second.

Going from TAGCGTGA to CGGTAGAC, the “PBM E-score” value rises from 0.0132 to 0.0168.

Going from CGGCGAAC to CATTGGCC, the “PBM E-score” value rises from -0.0868 to -0.0708.

Compared with ATCAGAAA, GGAATAAC is higher in “PBM E-score” value: -0.042 for the first, 0.132 for the second.

Going from TAGGACAA to GGATAGTA, the “PBM E-score” value rises from 0.049 to 0.177.

Compared with GTTATTCA, ATTATTCA is higher in “PBM E-score” value: 0.105 for the first, 0.23 for the second.

Compared with ATTATGCC, CTTATTAA is higher in “PBM E-score” value: 0.115 for the first, 0.196 for the second.

Compared with ACTATTCG, CTTATTCA is lower in “PBM E-score” value: 0.193 for the first, -0.00255 for the second.

First: ATTATTCC
Second: ATTATGCA
The “PBM E-score” value of the first is higher: 0.0891 for the first, -0.00258 for the second.

First: ATTATTCG
Second: ATTATGCG
The “PBM E-score” value of the first is higher: 0.295 for the first, 0.266 for the second.

First: GTTATTAA
Second: ATTATTAA
The “PBM E-score” value of the first is lower: 0.182 for the first, 0.238 for the second.

Compared with CTTGATGC, CCAACCCA is lower in “PBM E-score” value: -0.0811 for the first, -0.242 for the second.

First: TCTTCTAA
Second: CAGATATG
The “PBM E-score” value of the first is lower: -0.0126 for the first, 0.159 for the second.

First: CGGATTGC
Second: CGCGTTTA
The “PBM E-score” value of the first is higher: 0.161 for the first, 0.0535 for the second.

Going from TGTCCGAA to ACAGGCTC, the “PBM E-score” value falls from 0.143 to -0.159.

First: ACCTCCCG
Second: TCGGTCAA
The “PBM E-score” value of the first is lower: -0.177 for the first, 0.0158 for the second.

Going from CCCAGACG to CTTGCGAC, the “PBM E-score” value falls from -0.0304 to -0.142.

First: ATTATACA
Second: CTCATTAA
The “PBM E-score” value of the first is lower: -0.00719 for the first, 0.173 for the second.

First: ATCATTAA
Second: ATTATACC
The “PBM E-score” value of the first is lower: 0.171 for the first, 0.18 for the second.

Compared with ATTATACG, GTCATTAA is lower in “PBM E-score” value: 0.252 for the first, 0.25 for the second.

First: TGACGTAA
Second: CCTTAGAA
The “PBM E-score” value of the first is lower: -0.175 for the first, -0.0241 for the second.

First: GCTAACCA
Second: GTAAGATA
The “PBM E-score” value of the first is lower: -0.172 for the first, 0.0912 for the second.

Going from GCAACCTA to GAATCCTC, the “PBM E-score” value falls from 0.0294 to -0.1.

Compared with AGTAAGGC, AGCAAGGG is higher in “PBM E-score” value: -0.036 for the first, 0.261 for the second.

First: AGCAAAGG
Second: AGTAAGGG
The “PBM E-score” value of the first is lower: 0.0268 for the first, 0.233 for the second.

First: AGCAAGGC
Second: AGTAAGGA
The “PBM E-score” value of the first is lower: -0.0107 for the first, -0.00565 for the second.

Compared with AGCAACTC, GCCGGATA is higher in “PBM E-score” value: -0.0833 for the first, 0.0712 for the second.

Going from GAAAGCCC to GAAACACC, the “PBM E-score” value falls from 0.0882 to 0.0146.

Compared with AATCCCTA, AGTCCCTG is higher in “PBM E-score” value: 0.154 for the first, 0.294 for the second.

Going from AATCCCTC to AATCCCTG, the “PBM E-score” value rises from -0.0866 to 0.278.

Going from AGTCCCTA to AGTCCCTC, the “PBM E-score” value falls from 0.0553 to -0.0587.

Compared with CTTCAGCC, ACATCAAT is higher in “PBM E-score” value: -0.229 for the first, 0.079 for the second.

Going from ATAAATTG to ATAAATTC, the “PBM E-score” value falls from 0.272 to 0.0818.

Compared with ATCAATTA, ATCAATTC is lower in “PBM E-score” value: 0.271 for the first, 0.107 for the second.

First: CTAAATTA
Second: ATAAATTA
The “PBM E-score” value of the first is lower: 0.127 for the first, 0.316 for the second.

Compared with GTAAATTA, AAAAATTG is higher in “PBM E-score” value: -0.132 for the first, -0.095 for the second.

With ATCAATTG the “PBM E-score” value was 0.15.
